Measurements published in PubChem BioAssay (EPA / NIEHS).
Values joined by “and” are separate entries in the source; they are usually repeats but may differ in a detail not shown here. Equal values may be shown once. Results filed as inconclusive are left out. Active and inactive are the calls of the source. Rule for the calls, unless noted: active = hit-call score of the fitted dose curve at least 0.9, where 1 is the maximum; inconclusive = response in the unintended direction; inactive = score below 0.9.

Legend:
[1] = biological target: Estrogen receptor beta (Homo sapiens) (UniProt Q92731); experiment: OT_ER_ERbERb_1440: Odyssey Thera (OT) 24-hour HEK293T Protein-Complementation Assay for Estrogen Receptor-beta/-beta Homodimer (AID 2283380);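 note: fluorescence gain from ER beta LBD homodimer complementation read by laser scanning cytometry; scored as signal increase over DMSO baseline for both agonists and antagonists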
Procedure, shortened: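 HEK293T cells stably expressing human ER-beta LBD (aa 310-547) PCA homodimer pair, dosed 24 h; formaldehyde-fixed, Draq5-stained. Readout: increase in nuclear (agonist) or nuclear plus cytoplasmic (antagonist) fluorescence intensity versus DMSO, gain-of-signal fitting.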

[2] = biological target: Estrogen receptor (Homo sapiens) (UniProt P03372); experiment: OT_ERa_GFPERaERE_0480: Odyssey Thera (OT) 8-hour HeLa Transcription Induction Assay for Estrogen Receptor (AID 2283381; active = hit-call score of the fitted dose curve at least 0.9, where 1 is the maximum; inactive = score below 0.9)
Procedure, shortened: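 Human cervical HeLa cells were treated for 8 hours, after which ERE-driven GFP induction was measured by fluorescence microscopy; increases over DMSO baseline defined activity.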

[3] = biological target: Estrogen receptor (Homo sapiens) (UniProt P03372); experiment: OT_ERa_GFPERaERE_0120: Odyssey Thera (OT) 2-hour HeLa Transcription Induction Assay for Estrogen Receptor (AID 2283382)
Procedure, shortened: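 Cells (human cervical HeLa) receive compound, incubate 2 hours, then are imaged for fluorescent reporter induction. Images are quantified by high content analysis, and activity is fitted as gain of signal against DMSO.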

[4] = biological target: Bile acid receptor (Homo sapiens) (UniProt Q96RI1); experiment: OT_FXR_FXRSRC1_0480: Odyssey Thera (OT) 8-hour HEK293T Protein-Complementation Assay for Farnesoid X receptor/SRC-1 Co-activator (AID 2283383)
Procedure, shortened: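 PCA, HEK293T, 8 h compound exposure; FXR–SRC-1 binding reconstitutes split reporter; fluorescence intensity; positive-direction fit vs DMSO.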

[5] = biological target: Bile acid receptor (Homo sapiens) (UniProt Q96RI1); experiment: OT_FXR_FXRSRC1_1440: Odyssey Thera (OT) 24-hour HEK293T Protein-Complementation Assay for Farnesoid X receptor/SRC-1 Co-activator (AID 2283384)
Procedure, shortened: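 Measures ligand-driven FXR–SRC-1 co-activator recruitment in HEK293T via fragment complementation, fluorescence intensity at 24 h. DMSO served as negative control and baseline for gain-of-signal fitting.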

[6] = biological target: Retinoic acid receptor RXR-alpha (Homo sapiens) (UniProt P19793); experiment: OT_NURR1_NURR1RXRa_0480: Odyssey Thera (OT) 8-hour HEK293T Protein Complementation Assay for Nurr1/retinoid X receptor (RXR) (AID 2283385)
Procedure, shortened: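 Interaction of bait and prey reconstitutes a functional reporter, whose fluorescence was measured in HEK293T cells dosed with compound for 8 hours. Signal gain relative to DMSO defined the single endpoint.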

[7] = biological target: Retinoic acid receptor RXR-alpha (Homo sapiens) (UniProt P19793); experiment: OT_NURR1_NURR1RXRa_1440: Odyssey Thera (OT) 24-hour HEK293T Protein Complementation Assay for Nurr1/retinoid X receptor (RXR) (AID 2283386)
Procedure, shortened: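 Steps: fragment-tagged Nurr1 and RXRα expressed in HEK293T; compounds added; after 24 h, complemented reporter quantified by fluorescence intensity; signal increase over DMSO fitted as the single endpoint.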

[8] = read-out: Tumor necrosis factor receptor superfamily member 6 (Homo sapiens) (UniProt P25445); experiment: LTEA_HepaRG_FAS: Life Technologies and Expression Analysis (LTEA) Assay for Fas cell surface death receptor (FAS) using HepaRG (AID 2283447; active = hit-call score of the fitted dose curve at least 0.9, where 1 is the maximum; inactive = score below 0.9); details: mRNA level, 48 h; actives raise or lower the signal
Procedure, shortened: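 Differentiated human HepaRG cells, pre-cultured 48 h, were exposed in duplicate for 48 h to 8-point half-log concentrations (top 100 uM, 0.5% DMSO) in serum-free induction medium; FAS mRNA measured by qRT-PCR, normalized to ACTB/GAPDH/POLR2A, bidirectional fit versus DMSO.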

[9] = biological target: Peroxisome proliferator-activated receptor gamma (Homo sapiens) (UniProt P37231); experiment: OT_PPARg_PPARgSRC1_0480: Odyssey Thera (OT) 8-hour Protein-Complementation Assay for Peroxisome Proliferator-activated Receptor Gamma / SRC-1 Co-activator (AID 2283387);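 note: nuclear to cytoplasmic split Venus YFP fluorescence ratio reporting PPARg SRC-1 interaction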
Procedure, shortened: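 Protein-fragment complementation in HEK293T: Venus YFP halves (residues 1-158, 159-239, mutated to IFP1/IFP2) fused to PPARg/SRC-1. 8 h exposure; N/C ratio at 488 nm; DMSO negative control.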

[10] = biological target: Peroxisome proliferator-activated receptor gamma (Homo sapiens) (UniProt P37231); experiment: OT_PPARg_PPARgSRC1_1440: Odyssey Thera (OT) 24-hour Protein-Complementation Assay for Peroxisome Proliferator-activated Receptor Gamma/ SRC-1 Co-activator (AID 2283388);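 note: nuclear to cytoplasmic ratio of reconstituted Venus YFP fluorescence in fixed imaged cells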
Procedure, shortened: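 Transient HEK293T, YFP fragments 1-158/159-239 (mutant IFP1/IFP2) fused to PPARg/SRC-1; 24 h dosing; fix 4% formaldehyde, Draq5; Opera imaging 488/635 nm; N/C ratio, gain vs DMSO.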

[11] = biological target: Agonist Androgen Response Element (ARE), AR (gene 367) (UniProt P10275); experiment: OT_AR_ARELUC_AG_1440: Odyssey Thera (OT) 24-hour CHO-K1 Luciferase Assay for Agonist Androgen Response Element (ARE) (AID 2283379)
Procedure, shortened: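 Luminescence increase above DMSO, read after a 24 h compound treatment of CHO-K1 cells expressing an androgen response element luciferase reporter, gives the single primary endpoint; concentration-response fitting used the positive direction.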

[12] = CEETOX_H295R_11DCORT: CeeTox H295R High-throughput Steroidogenesis Assay for 11-Deoxycortisol (11DCORT) (AID 2283432; active = hit-call score of the fitted dose curve at least 0.9, where 1 is the maximum; inactive = score below 0.9); details: actives raise or lower the signal
Procedure, shortened: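 Adrenal carcinoma line H295R, run per OECD 456 with minor changes, was forskolin-stimulated (10 uM, 48 h) before a 48 h chemical exposure at 0.1% DMSO. Secreted 11-deoxycortisol was quantified by HPLC-MS/MS.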

[13] = CEETOX_H295R_OHPREG: CeeTox H295R High-throughput Steroidogenesis Assay for OH-Pregnenolone (OHPREG) (AID 2283434; active = hit-call score of the fitted dose curve at least 0.9, where 1 is the maximum; inactive = score below 0.9); details: actives raise or lower the signal
Procedure, shortened: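 Readout: HPLC-MS/MS of 17alpha-hydroxypregnenolone in medium after 48 h chemical exposure of H295R cells pretreated with forskolin. Values fitted bidirectionally relative to DMSO; chemicals reducing viability to 20–70% were retested after 10-fold dilution.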

[14] = CEETOX_H295R_OHPROG: CeeTox H295R High-throughput Steroidogenesis Assay for OH-Progesterone (OHPROG) (AID 2283435; active = hit-call score of the fitted dose curve at least 0.9, where 1 is the maximum; inactive = score below 0.9;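 for AC50: human adrenal H295R cells primed 48 h with 10 µM forskolin; 17alpha-hydroxyprogesterone secreted into medium measured by HPLC-MS/MS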); details: actives raise or lower the signal
Procedure, shortened: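 Steps: seed H295R cells and adhere overnight; stimulate with 10 uM forskolin for 48 h; replace with chemical-containing medium (0.1% DMSO) for 48 h; extract medium with MTBE; quantify 17alpha-hydroxyprogesterone by reverse-phase C18 HPLC-MS/MS against a 7-point curve.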

[15] = CEETOX_H295R_ANDR: CeeTox H295R High-throughput Steroidogenesis Assay for Androstenedione (ANDR) (AID 2283436; active = hit-call score of the fitted dose curve at least 0.9, where 1 is the maximum; inactive = score below 0.9;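 note: human H295R adrenal cells exposed for 48 h with androstenedione measured in medium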); details: actives raise or lower the signal
Procedure, shortened: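 Steroidogenesis in H295R adrenal cells after 48 h dosing; androstenedione quantified by LC-MS/MS, with DMSO as negative control and baseline for bidirectional curve fitting.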

[16] = CEETOX_H295R_CORTISOL: CeeTox H295R High-throughput Steroidogenesis Assay for Cortisol (AID 2283438; active = hit-call score of the fitted dose curve at least 0.9, where 1 is the maximum; inactive = score below 0.9;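 note: cortisol secreted into medium quantified by LC-MS/MS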); details: actives raise or lower the signal
Procedure, shortened: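 Cortisol synthesis by H295R cells is measured 48 h after chemical dosing, following a 48 h stimulation with 10 uM forskolin. Hormone is extracted and quantified by HPLC-MS/MS, and activity is fitted bidirectionally against the DMSO control.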

[17] = CEETOX_H295R_DOC: CeeTox H295R High-throughput Steroidogenesis Assay for DOC (AID 2283439; active = hit-call score of the fitted dose curve at least 0.9, where 1 is the maximum; inactive = score below 0.9); details: actives raise or lower the signal
Procedure, shortened: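 Steps: seed H295R, adhere overnight; 10 uM forskolin 48 h; replace with chemical medium (0.1% DMSO) 48 h; collect medium, MTBE extraction, HPLC-MS/MS for DOC. Viability then checked by MTT; cytotoxic chemicals diluted until viability ≥70%.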

[18] = CEETOX_H295R_PROG: CeeTox H295R High-throughput Steroidogenesis Assay for Progesterone (PROG) (AID 2283442; active = hit-call score of the fitted dose curve at least 0.9, where 1 is the maximum; inactive = score below 0.9;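 for AC50: human H295R adrenal cells primed with 10 µM forskolin before dosing; progesterone secreted into medium by H295R cells measured by HPLC-MS/MS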); details: actives raise or lower the signal
Procedure, shortened: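 Adrenal H295R line, forskolin-stimulated (10 uM, 48 h) before dosing. 48 h exposure, 0.1% DMSO vehicle. Secreted progesterone by reverse-phase HPLC with ESI+ MS/MS quantification; DMSO-normalised bidirectional curve fit.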

Measured: AC50

Retinoic acid receptor RXR-alpha (Homo sapiens), sequence (P19793 whole entry, looked up, the tested form may be a part): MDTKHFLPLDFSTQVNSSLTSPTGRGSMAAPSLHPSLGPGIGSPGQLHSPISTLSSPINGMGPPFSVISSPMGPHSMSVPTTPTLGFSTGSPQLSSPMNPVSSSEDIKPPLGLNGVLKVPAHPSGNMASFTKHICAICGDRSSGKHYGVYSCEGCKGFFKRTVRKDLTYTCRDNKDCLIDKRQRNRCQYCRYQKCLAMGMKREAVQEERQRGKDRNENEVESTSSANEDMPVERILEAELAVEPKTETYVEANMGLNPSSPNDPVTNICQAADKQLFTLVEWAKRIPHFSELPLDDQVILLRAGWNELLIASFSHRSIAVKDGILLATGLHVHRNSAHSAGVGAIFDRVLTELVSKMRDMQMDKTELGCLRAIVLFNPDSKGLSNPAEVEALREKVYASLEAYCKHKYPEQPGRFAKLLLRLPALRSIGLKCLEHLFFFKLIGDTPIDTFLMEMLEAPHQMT
Agonist Androgen Response Element (ARE), AR (gene 367), sequence (P10275 whole entry, looked up): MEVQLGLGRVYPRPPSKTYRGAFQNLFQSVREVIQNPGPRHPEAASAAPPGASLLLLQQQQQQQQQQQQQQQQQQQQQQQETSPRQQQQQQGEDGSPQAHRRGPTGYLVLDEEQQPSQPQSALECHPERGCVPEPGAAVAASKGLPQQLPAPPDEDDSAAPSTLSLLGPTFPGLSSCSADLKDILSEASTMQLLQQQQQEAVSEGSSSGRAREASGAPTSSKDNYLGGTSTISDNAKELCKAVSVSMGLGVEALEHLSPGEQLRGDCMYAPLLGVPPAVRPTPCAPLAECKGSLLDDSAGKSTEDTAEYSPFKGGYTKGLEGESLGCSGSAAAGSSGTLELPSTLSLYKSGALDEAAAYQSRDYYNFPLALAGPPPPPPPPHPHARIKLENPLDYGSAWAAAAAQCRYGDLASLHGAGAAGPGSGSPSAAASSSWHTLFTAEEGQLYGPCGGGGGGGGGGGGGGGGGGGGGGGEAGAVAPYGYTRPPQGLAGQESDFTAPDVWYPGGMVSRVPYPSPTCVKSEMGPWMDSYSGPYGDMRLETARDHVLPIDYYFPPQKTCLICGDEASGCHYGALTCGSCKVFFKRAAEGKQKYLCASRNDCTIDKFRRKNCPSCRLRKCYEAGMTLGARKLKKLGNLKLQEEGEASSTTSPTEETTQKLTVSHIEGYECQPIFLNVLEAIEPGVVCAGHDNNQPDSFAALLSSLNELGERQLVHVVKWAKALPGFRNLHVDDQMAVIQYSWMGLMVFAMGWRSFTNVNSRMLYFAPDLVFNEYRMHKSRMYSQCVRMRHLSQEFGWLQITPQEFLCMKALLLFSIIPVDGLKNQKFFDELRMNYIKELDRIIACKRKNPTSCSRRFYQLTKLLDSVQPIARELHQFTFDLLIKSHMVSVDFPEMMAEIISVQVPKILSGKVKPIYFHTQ
Peroxisome proliferator-activated receptor gamma (Homo sapiens), sequence (P37231 whole entry, looked up, the tested form may be a part): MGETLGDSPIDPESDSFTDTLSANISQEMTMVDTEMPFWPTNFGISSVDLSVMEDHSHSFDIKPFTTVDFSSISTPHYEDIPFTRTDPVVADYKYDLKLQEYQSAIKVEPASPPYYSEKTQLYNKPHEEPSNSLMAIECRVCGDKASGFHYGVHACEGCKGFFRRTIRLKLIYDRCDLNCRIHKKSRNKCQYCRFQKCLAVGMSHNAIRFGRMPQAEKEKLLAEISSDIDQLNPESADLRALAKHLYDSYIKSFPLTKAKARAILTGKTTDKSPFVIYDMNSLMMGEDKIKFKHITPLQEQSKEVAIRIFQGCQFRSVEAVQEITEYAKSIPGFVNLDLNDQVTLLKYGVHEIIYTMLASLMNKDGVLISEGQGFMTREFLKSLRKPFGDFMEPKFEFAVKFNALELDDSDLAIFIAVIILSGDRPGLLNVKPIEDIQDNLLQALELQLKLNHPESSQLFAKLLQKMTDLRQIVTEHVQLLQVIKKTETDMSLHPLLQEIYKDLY
Estrogen receptor (Homo sapiens), sequence (P03372 whole entry, looked up): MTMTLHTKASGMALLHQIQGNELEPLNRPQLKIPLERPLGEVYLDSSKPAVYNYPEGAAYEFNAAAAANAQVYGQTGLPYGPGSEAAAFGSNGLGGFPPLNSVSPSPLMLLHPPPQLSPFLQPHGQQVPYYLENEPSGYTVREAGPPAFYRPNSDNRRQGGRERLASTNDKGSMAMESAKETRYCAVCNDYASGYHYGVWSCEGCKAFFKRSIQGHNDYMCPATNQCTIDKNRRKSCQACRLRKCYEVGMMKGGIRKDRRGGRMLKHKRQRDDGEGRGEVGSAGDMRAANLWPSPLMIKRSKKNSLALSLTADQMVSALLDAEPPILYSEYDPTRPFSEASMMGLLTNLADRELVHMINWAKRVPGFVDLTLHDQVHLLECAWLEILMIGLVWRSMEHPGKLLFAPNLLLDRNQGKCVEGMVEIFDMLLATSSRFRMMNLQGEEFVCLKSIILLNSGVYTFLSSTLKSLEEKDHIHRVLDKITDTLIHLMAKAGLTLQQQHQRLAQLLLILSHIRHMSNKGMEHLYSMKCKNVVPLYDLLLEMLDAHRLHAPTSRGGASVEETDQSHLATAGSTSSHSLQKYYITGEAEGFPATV
Estrogen receptor beta (Homo sapiens), sequence (Q92731 whole entry, looked up, the tested form may be a part): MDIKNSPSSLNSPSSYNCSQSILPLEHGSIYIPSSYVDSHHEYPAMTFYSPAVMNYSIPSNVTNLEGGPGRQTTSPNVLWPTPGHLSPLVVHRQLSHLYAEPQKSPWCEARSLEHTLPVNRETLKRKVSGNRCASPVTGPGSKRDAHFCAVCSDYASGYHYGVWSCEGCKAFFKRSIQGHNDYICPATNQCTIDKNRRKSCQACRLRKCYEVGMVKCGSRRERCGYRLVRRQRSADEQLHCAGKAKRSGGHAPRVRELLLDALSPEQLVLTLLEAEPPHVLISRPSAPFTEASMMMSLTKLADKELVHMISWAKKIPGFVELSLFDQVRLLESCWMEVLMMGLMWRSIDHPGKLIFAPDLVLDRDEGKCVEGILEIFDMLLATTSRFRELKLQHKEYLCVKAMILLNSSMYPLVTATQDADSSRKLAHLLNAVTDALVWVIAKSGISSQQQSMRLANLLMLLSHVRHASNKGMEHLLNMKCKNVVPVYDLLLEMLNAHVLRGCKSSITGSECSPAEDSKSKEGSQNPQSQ
Bile acid receptor (Homo sapiens), sequence (Q96RI1 whole entry, looked up, the tested form may be a part): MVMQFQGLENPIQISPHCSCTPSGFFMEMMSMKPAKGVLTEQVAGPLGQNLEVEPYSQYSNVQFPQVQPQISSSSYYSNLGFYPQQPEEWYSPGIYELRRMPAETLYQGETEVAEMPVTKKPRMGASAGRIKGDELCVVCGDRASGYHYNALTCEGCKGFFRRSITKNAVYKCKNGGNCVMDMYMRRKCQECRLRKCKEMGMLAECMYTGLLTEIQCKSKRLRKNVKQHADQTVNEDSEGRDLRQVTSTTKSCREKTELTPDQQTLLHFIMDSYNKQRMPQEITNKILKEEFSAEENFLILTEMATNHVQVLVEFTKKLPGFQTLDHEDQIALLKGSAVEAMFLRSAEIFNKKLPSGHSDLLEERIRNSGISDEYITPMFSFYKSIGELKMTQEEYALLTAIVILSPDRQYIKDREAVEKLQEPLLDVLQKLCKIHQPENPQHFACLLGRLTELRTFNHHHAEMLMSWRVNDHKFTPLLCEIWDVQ

CCCCN(CCCC)CCCC
inactive: [1] | [2] | [3] | [4] | [5] | [6] | [7] | [8]

COc1cc(-c2nc(NC(=O)c3cc4cc(C)cc(C)c4n3CC(=O)O)sc2CCC2CCCCC2)c(OC)cc1Cl
inactive: [1] | [3] | [4] | [9] | [10]
active: [2] 66.2 µM | [5] 10.1 µM | [6] 10.3 µM and 10 µM | [7] 10.3 µM and 9.86 µM | [8] 20.8 µM

COc1ccc2c(c1)c(CC(=O)O)c(C)n2C(=O)c1ccc(Cl)cc1
inactive: [11] | [2] | [3] | [10] | [12] | [13] | [14] | [15] | [16] | [17] | [18] | [8]

O=C(O)CCCCC(=O)O
inactive: [1] | [2] | [3] | [4] | [5] | [6] | [7] | [10] | [8]

CCCCCCCCCCCC(=O)OC
inactive: [1] | [2] | [3] | [4] | [5] | [6] | [7] | [10] | [8]

COc1cc(C=O)ccc1O
active: [11] 50 µM
inactive: [1] | [2] | [3] | [4] | [6] | [7] | [9] | [10] | [8]

CC(=O)Oc1ccccc1C(=O)O
inactive: [11] | [1] | [2] | [3] | [6] | [7] | [9] | [10] | [8]

COc1ccc(C)cc1N
active: [14] 19.3 µM | [16] 36.7 µM | [18] 33.2 µM
inactive: [11] | [2] | [3] | [6] | [7] | [9] | [10] | [12] | [13] | [15] | [17] | [8]

CCc1c(C(=O)NN2CCCCC2)nn(-c2ccc(Cl)cc2Cl)c1-c1ccc(Br)cc1
inactive: [1] | [2] | [3] | [4] | [6] | [7] | [10]
active: [5] 1.28 µM | [8] 50 µM
